Results filed as inconclusive are left out. Values without a mark were called inactive. Active and inactive are the calls of the source. The call rests on the fitted dose curve; in most records, active means well fitted inhibition curve with a large enough effect; inconclusive means small, poorly fitted or top-dose-only effect; inactive means flat fitted curve, though single readings scatter.
tested on: HEK293; assay: Cytotoxic Profiling of Annotated Libraries Using Quantitative High-Throughput Screening (AID 1296008); settings: Five cell lines viability, CellTiter-Glo ATP luminescence, 48-72 h; max response: stronger effect = lower value; further: nearly all actives have a fitted effect of over 60% in size
Method in brief: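 Cells exposed to compounds for 48 or 72 hr at 37 degrees Celsius. Viability read as ATP-coupled luminescence with CellTiter-Glo after 10 min at room temperature.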
On the % scale 0 is the no-effect control and ±100 the full control effect; potency means the concentration at half of the fitted maximal effect.

Compound	Potency	max response [%]	outcome
CNC(=O)c1ccccc1Nc1nc(Nc2ccc3c(c2OC)CCC[C@@H](N2CCN(CCO)CC2)C3)ncc1Cl	5.8 µM (active)	–	–
Cc1c[nH]c2nccc(Oc3c(F)cc(Nc4cc(Cl)nc(N)n4)cc3F)c12	5.8 µM (active)	–	–
C=C(CCC1=C(C)[C@H]2[C@H](CC3[C@@H]4CC=C5C[C@@H](O)C[C@@H](O)[C@]5(C)C4[C@H](O)C[C@@]32C)O1)CO[C@@H]1O[C@H](CO)[C@@H](O)[C@H](O)[C@H]1O (stereo not given in full)	1.37 µM (active)	–	–
CC1=CC(=O)CC(C)(C)[C@H]1/C=C/C(CO)O[C@@H]1O[C@H](CO)[C@@H](O)[C@H](O)[C@H]1O (stereo not given in full)	–	-4.12	–
CCN(CC)Cc1ccc(C(=O)N(CCc2ccccc2OC)[C@@H]2CCNC2)cc1	5.63 µM (active)	–	–
N=c1nc2n(cc1F)C1OC(CO)C(O)C1O2 (stereo not given)	5.17 µM (active)	–	–
CC(C)(C(=O)NCC(F)(F)C(F)(F)F)C(=O)NC1C(=O)Nc2ccccc2-c2ccccc21 (stereo not given)	5.8 µM (active)	–	–
COC(=O)C1(C)c2[nH]c3ccccc3c2CCN1C(=O)CCl (stereo not given)	7.31 µM (active)	–	–
CO/N=C(/C(=O)N[C@@H]1C(=O)N2C(C(=O)O)=C(Cn3ccc(=N)n3CCO)CS[C@H]12)c1csc(N)n1	–	-94.3	–
Cc1ccc(C(=O)Nc2noc3ccccc23)cc1	18.4 µM (active)	–	–
CC(C)=CCC/C(C)=C/Cc1ccc(O)c(C2OC(=O)c3cc(C(=O)O)cc(O)c32)c1O (stereo not given)	–	0.876	–
CC(=O)O[C@H]1C(=O)[C@@]2(C)[C@H]([C@H](OC(=O)c3ccccc3)[C@]3(O)C[C@H](OC(=O)[C@H](O)[C@@H](NC(=O)c4ccccc4)c4ccccc4)C(C)=C1C3(C)C)[C@]1(OC(C)=O)CO[C@@H]1C[C@@H]2O	0.0055 µM (active)	–	–
CC1(C)CCC(C)(C)c2cc(C3(c4ccc(C(=O)O)cc4)OCCO3)ccc21	–	-82.5	–
C[C@H](CCC(=O)O)[C@H]1CC[C@H]2[C@@H]3C[C@H](O)[C@@H]4C[C@H](O)CC[C@]4(C)[C@H]3CC[C@]12C	–	0.0594	–
CNCc1ccc(-c2cc(-c3nc(-c4ccc(S(=O)(=O)C(C)C)cc4)cnc3N)on2)cc1	1.16 µM (active)	–	–
Cc1ccc(S(=O)(=O)n2ccc(-c3c(-c4ccc(Cl)cc4)noc3C)n2)cc1	4.11 µM (active)	–	–
CC1(C)CCCC2(C)C1CC(=O)C13CC(CCC12)C(O)(CO)C3 (stereo not given)	–	0.204	–
COc1cc(O)cc(C)c1C(=O)O[C@@H]1[C@H](O)[C@@H](CO)O[C@H]1n1ccc(=O)[nH]c1=O	5.63 µM (active)	–	–
CC(=O)O[C@@H]1CC(C)=C2[C@H]1[C@H](C)CC[C@H]2/C=C(\C)C(=O)O	–	-2.45	–
NC1CCC(Nc2cc(-c3cccc(NCc4cccc(F)c4)n3)c(Cl)cn2)CC1 (stereo not given)	0.259 µM (active)	–	–
COC(=O)CC(O)CC(O)/C=C/c1c(C)ccc2c1C(O)CC(C)C2 (stereo not given)	–	–	inactive
CC(C)c1cc(CNc2nc(Nc3cc(C4CC4)[nH]n3)cc(N3CCN(C)CC3)n2)on1	1.3 µM (active)	–	–
CS(=O)(=O)c1ccc(-c2nnc(/C=C/c3nnc(-c4ccc(C#N)cc4)o3)n2-c2ccccc2Cl)nc1	11.6 µM (active)	–	–
NC(=O)c1cccc2cn(-c3ccc(C4CCCNC4)cc3)nc12 (stereo not given)	7.31 µM (active)	–	–
CC(C)c1ccc(CO)cc1O[C@@H]1O[C@H](CO)[C@@H](O)[C@H](O)[C@H]1O	–	–	inactive
C=C1C(=O)O[C@H]2C1[C@H](OC(=O)/C(=C/CO)COC(=O)/C(C)=C/CO)CC(=C)[C@@H]1CC(=O)[C@@H](C)[C@@H]12 (stereo not given in full)	11.2 µM (active)	–	–
O=C(c1ccccc1)c1ccc2nc(NC(=O)c3csc(C4CCN(c5ncnc6ccsc56)CC4)n3)[nH]c2c1	5.17 µM (active)	–	–
COc1ccc(-c2cnc(-c3cccc4c3-c3ccccc3C4=O)o2)cc1	0.112 µM (active)	–	–
CC(=O)N[C@H]1[C@H](O[C@H]2CC[C@@]3(C)C(CC[C@]4(C)C3CC=C3C5CC(C)(C)CC[C@]5(C(=O)O)[C@H](O)C[C@]34C)C2(C)C)O[C@H](CO[C@@H]2OC[C@H](O)[C@H](O)[C@H]2O[C@@H]2OC[C@@H](O)[C@H](O)[C@H]2O)[C@@H](O)[C@@H]1O (stereo not given in full)	–	-1.2	–
CO[C@H]1C[C@@H]2CC[C@@H](C)[C@@](O)(O2)C(=O)C(=O)N2CCCC[C@H]2C(=O)O[C@H]([C@H](C)C[C@@H]2CC[C@@H](OP(C)(C)=O)[C@H](OC)C2)CC(=O)[C@H](C)/C=C(\C)[C@@H](O)[C@@H](OC)C(=O)[C@H](C)C[C@H](C)/C=C/C=C/C=C/1C	0.0063 µM (active)	–	–
